Most compounds without a hit are left out; they make up all but 2.5% or so of the library.
EWS-Fli block = blocks EWS/Fli oncoprotein-driven transcription | A673 NR0B1-luciferase reporter, viability-normalised | inhibition, % at 12.6 µM | 350,000 compounds, 0.67% hits;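 active = mean inhibition of at least 50% after viability correction, with every replicate also passing that limit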;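 note: firefly luciferase signal divided by Alamar Blue viability fluorescence both relative to DMSO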
EBV LMP1 NFkB = reduces LMP1-driven NF-kappaB luciferase signal; LMP1-induced NF-kappaB luciferase reporter cells, luminescence; inhibition, % at 12.5 µM; 350,000 compounds, 0.69% hits; in the data active = inhibition above about 41%;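 note: 0% = neutral control wells and 100% = reference inhibitor control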
LGR2 antag = inhibitors of bursicon-induced Drosophila LGR2 receptor cAMP signaling | HEK293 LGR2, CRE-luciferase, bursicon-stimulated, 4 h | inhibition, % at 9.99 µM | 380,000 compounds, 0.35% hits | AID 720647;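 active = drop in luminescence signal, shown as inhibition above about 50% in the replicate tests, limit read from the data, passing the limit was not always enough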;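 note: agonist challenge used bursicon conditioned medium at about half maximal strength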
TWEAK-Fn14 inh = TWEAK-Fn14 signaling inhibition; TWEAK-stimulated Fn14 reporter cells, luciferase luminescence, 8 h; inhibition, % at 10 µM; 360,000 compounds, 2% hits; AID 1159606; in the data active = inhibition above about 50%
TROY signal inh = inhibitors of TROY-dependent NF-kB signaling | Q293 LMP1-TROYcd NF-kB luciferase reporter, 4 h | 360,000 compounds, 0.98% hits | inhibition, % at 10 µM;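 active = compounds whose plate-normalised and pattern-corrected inhibition of the luciferase reporter signal at the single screening dose is 50% or more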
* = called active by the depositor; ? = inconclusive; · = not tested or not shown.

SMILES | EWS-Fli block | EBV LMP1 NFkB | LGR2 antag | TWEAK-Fn14 inh | TROY signal inh
C=CC(=O)N1C/C(=C/c2ccc(F)cc2)C(=O)/C(=C\c2ccc(F)cc2)C1 | 87* | 89* | 101* | 106* | 79*
COc1cc2c(cc1OC)C(=O)N1[C@H]3c4cc(Cl)ccc4OC[C@@H]3[C@H](c3ccccc3)[C@]1(C)C(=O)N2 | 56* | -41 | -2 | 18 | 10
COc1ccc(-c2sc3cc(OC)c(OC)cc3c2C#CC2(O)CCCCC2)cc1 | 12 | -12 | 3 | -19 | 5
O=C(N/N=C\c1c(O)ccc2ccccc12)c1ccc(O)cc1 | -13 | 35 | 16 | -2 | 1
Cc1ccc(-c2ccc3c(c2)O[C@@H](CN(C)Cc2ccncc2)[C@H](C)CN([C@H](C)CO)S3(=O)=O)cc1 | 74* | · | 2 | · | ·
Cc1ccc(-n2nnc(-c3cccnc3)n2)cc1 | -92 | -14 | -62 | 2 | -47
O=C(Nc1cccc(F)c1)N1CC(=O)N2[C@H](CO)[C@@H](c3ccc(C#CCC4CCCC4)cc3)[C@H]2C1 | 2 | · | 1 | · | ·
O=S(=O)(Nc1nc2ccccc2nc1Nc1ccc2c(c1)OCO2)c1ccccc1 | · | -3 | -1 | 38 | 41
O=C(NC[C@H]1[C@H](c2ccccc2)[C@H](CO)N1C(=O)Cc1ccncc1)C1CCC1 | -2 | · | -13 | · | ·
CCOC(=O)c1c(C)n(-c2ccc(C)cc2)c2c(C(C(C)=O)C(=O)O)c(Br)c(O)c(O)c12 (configuration not stated) | · | -6 | 2 | 4 | 0
COCC(=O)Nc1ccc2c(c1)C(=O)N(C)C[C@@H](OC)[C@H](C)CN(C(=O)Cc1cccnc1)[C@H](C)CO2 | 6 | · | -13 | · | ·
CCOC(=O)c1c(C)[nH]c(C(=O)OCC(=O)NC(C)(C)C)c1C | -5 | 0 | 9 | 2 | 1
CN1c2ccc(-c3cccc(C#N)c3)cc2[C@@H]2[C@@H](CCN2C(=O)C2CCCCC2)[C@@H]1CO | 0 | · | -4 | · | ·
CCCCCCc1cc2cc(C(=O)Nc3cccc(OC)c3)c(=O)oc2cc1O | · | 5 | 32 | 59* | 36
COc1ccc(Cc2[nH]n3c(=O)c(Cl)c(C)nc3c2-c2ccccc2)cc1 | 4 | -3 | -30 | 26 | 69*
OC(CN1CCN(c2ccccn2)CC1)Cn1c2ccc(Cl)cc2c2cc(Cl)ccc21 (configuration not stated) | · | -33 | · | 52* | -1
O=C(COC(=O)C1CC(=O)N(c2ccc3c(c2)OCCO3)C1)Nc1ccc2c(c1)CCC2 (configuration not stated) | · | -2 | -1 | 65* | 10
CC(C)NC(=O)N1CCCCN2[C@H](CO)[C@H](c3ccc(C#Cc4ccccc4)cc3)[C@@H]2C1 | -4 | · | -2 | · | ·
CC(C)CC(NS(=O)(=O)c1ccccc1)C(=O)O (configuration not stated) | · | -5 | · | -28 | 4
Cn1cc(SCC(=O)NCC2CCCO2)c2ccccc21 (configuration not stated) | -1 | 85* | -10 | -2 | 5
C/C(Cl)=C\Cn1c(NCCc2ccccc2)nc2c1c(=O)n(C)c(=O)n2C | 15 | 31 | 17 | 54* | 50*
Cc1ccc(/C=N/NC(=O)c2ccccn2)s1 | -16 | 17 | ? | 51* | 5
CC1CC(=O)c2c(cc3c(-c4c(O)cc(O)c5c(O)c6c(cc45)OC(C)CC6=O)c(O)cc(O)c3c2O)O1 (configuration not stated) | · | 27 | · | 78* | 1
CCc1ccc(C(=O)COC(=O)c2cccc(N3C(=O)c4c(C)nc5ccccc5c4C3=O)c2)cc1 | · | 45* | · | 16 | -8
CCC(=O)N[C@H]1C=C[C@H](CC(=O)NCCN2CCCCC2)O[C@H]1CO | 1 | · | 16 | · | ·
SMILES | EWS-Fli block | EBV LMP1 NFkB | LGR2 antag | TWEAK-Fn14 inh | TROY signal inh
COc1ccc(NC(=O)N(C)C[C@@H]2Oc3ccc(NC(=O)Cc4cn(C)c5ccccc45)cc3CC(=O)N([C@@H](C)CO)C[C@@H]2C)cc1 | -7 | · | 3 | · | ·
Cc1ccc(-c2nc(N)sc2-c2ccc(C)cc2)cc1 | 14 | 6 | -12 | 21 | 33
Cc1ccc2cc(CN(Cc3ccco3)S(=O)(=O)c3c(C)ccc4nsnc34)c(=O)[nH]c2c1 | · | -1 | · | 23 | 8
O=C(COc1ccc2ccccc2c1)Nc1nccs1 | 7 | 2 | 73* | 75* | -28
COc1ccc(C(=O)NC(=S)Nc2ccc3c(c2)Cc2ccccc2-3)cc1 | · | 7 | · | 15 | 52*
CCn1nc(C)cc1C(=O)NC1CCCc2c1cnn2-c1ccc(C)c(C)c1 (configuration not stated) | 24 | 18 | 1 | 35 | 56*
O=C(CN1C(=O)c2ccccc2S1(=O)=O)N1CCN(c2ccccc2F)CC1 | · | -3 | · | 9 | -28
COc1ccc(C(=O)c2coc3ccc(OC(C)=O)cc23)cc1 | -34 | 1 | -20 | 57* | -4
Cc1ccc(S(=O)(=O)Nc2ccccn2)c(C)c1 | -10 | 3 | -1 | 16 | 4
CNC(=O)c1cccc(NC(=O)c2cc(-c3ccccc3)nc3c2cnn3C(C)C)c1 | 18 | -1 | -14 | 47 | 17
NCC[C@H]1CC[C@H](NS(=O)(=O)Cc2ccccc2)[C@@H](CO)O1 | -5 | · | 89* | · | ·
C[C@@H]1CN([C@H](C)CO)C(=O)c2cc(N(C)C)ccc2O[C@@H](C)CCCCO[C@@H]1CN(C)C(=O)CCC(F)(F)F | 2 | · | -6 | · | ·
Cn1cccc1/C=C1\CCc2ccccc2C1=O | 55* | 16 | 60* | 76* | 24
CC(=O)Nc1cc(-c2cccc(NS(C)(=O)=O)c2)cn2c(-c3ccc(F)c(Cl)c3)cnc12 | 24 | · | 13 | 92* | -2
CCOC(=O)C1=C(O)/C(=C/c2ccc(-c3ccccc3C(=O)O)o2)SC1=Nc1ccc(OC)cc1 | · | 1 | · | 22 | 3
CCCc1ccc(C(C)NC(=S)NCc2ccc(F)cc2)cc1 (configuration not stated) | 17 | -5 | 10 | 24 | 56*
COc1cc2oc(=O)cc(-c3ccc(-c4ccc(N(C)C)cc4)cc3)c2c(OC)c1OC | -12 | 42* | 4 | 92* | 71*
CCNC(=O)C[C@@H]1CC[C@@H](NC(=O)C2CC2)[C@H](CO)O1 | 6 | · | 4 | · | ·
C[C@@H]1CN([C@H](C)CO)S(=O)(=O)c2ccc(C#CC3CC3)cc2O[C@H]1CN(C)C(=O)C1CCC1 | 18 | · | 11 | · | ·
COc1cc(OC)c2c(C)cc(=O)oc2c1 | · | 1 | -4 | -4 | -28
Oc1ccc(C=NNc2nc3ccccc3s2)c(O)c1 | -42 | -11 | ? | 60* | 3
COc1ccc(CN(C)C[C@@H]2OCCCC[C@H](C)Oc3ccc(NC(=O)Nc4ccc(C(F)(F)F)cc4)cc3C(=O)N([C@H](C)CO)C[C@H]2C)cc1 | 71* | · | · | · | ·

Source: PubChem BioAssay (several laboratories)
